Results published in paper PMC7819943, “Rice protein-binding microarrays: a tool to detect cis-acting elements near promoter regions in rice”.
Over roughly 68,000 sequences, “fluorescence intensity (a.u.)” has its median near 9,100; the highest 2% begin near 16,000. This is one part of a sample in which the highest values are shown more often than they occur.

What follows are sequences tested against OsWRKY34 (Oryza sativa, UniProt Q0JBA9 1-250) (assay: protein-binding microarray (RPBM); PBS, 2% BSA, 51.3 ng/ul salmon testes DNA, 50 uM zinc acetate, 200 nM TF, 25 C, 1 h; high values mean tight binding). Conditions: protein: recombinant; tags: N-terminal polyhistidine and DsRed monomer fusion (pET32a); label: CyDye5-dUTP incorporated in the synthesized complementary strand; 3' TTTTT single-stranded linker to array surface; dsDNA, one strand shown.
Procedure, shortened: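 Ni–NTA purification followed expression in E. coli BL21-CodonPlus of transcription factors fused N-terminally to a polyhistidine tag and DsRed. At 200 nM in PBS with 2% BSA, salmon testes DNA and 50 µM zinc acetate, the protein was incubated for 1 h at 25 °C with a custom Agilent array that had been primer-extended with Cy5-dUTP and blocked with 2% BSA. After washing, the array was read on an Axon 4000B scanner. The binding signal is per-feature fluorescence intensity in arbitrary units.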

Sequence of OsWRKY34 (Q0JBA9 entry or part of it): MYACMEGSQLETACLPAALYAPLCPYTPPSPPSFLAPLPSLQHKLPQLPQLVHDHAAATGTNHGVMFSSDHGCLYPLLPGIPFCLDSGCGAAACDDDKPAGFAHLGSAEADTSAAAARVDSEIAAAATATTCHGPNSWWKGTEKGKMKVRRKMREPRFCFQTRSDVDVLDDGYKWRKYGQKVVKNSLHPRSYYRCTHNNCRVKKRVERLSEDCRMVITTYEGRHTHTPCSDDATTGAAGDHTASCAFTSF

Going from “GAAATATCAACAACCCTATAAAAAAAGTCAACCCATGTACCGGAGTCACCTAGTGCAG” to “CACACACACAAATCCACAAGTAGACATCCTTCCATGTCTTCGGAGTCACCTAGTGCAG”, the binding signal falls from 9120 fluorescence intensity (a.u.) to 8380 fluorescence intensity (a.u.).

First: AGGTAGTCAAGGTGGACTTATTCCTTTTGTTTCTTCCATTCGGAGTCACCTAGTGCAG
Second: CCATTTGTCCACCACCACCTCCACCACCTGACACGTCGTCCGGAGTCACCTAGTGCAG
The binding signal of the first is higher: 8900 fluorescence intensity (a.u.) for the first, 8050 fluorescence intensity (a.u.) for the second.

Compared with “AATTATTTTCATTTGCTAAGTTACTATTTCGCATTTTTTTCGGAGTCACCTAGTGCAG”, “CAATTATTACAGGCGGCCAGCGCCTCATGGCTTTTACCTTCGGAGTCACCTAGTGCAG” is higher in binding signal: 8650 fluorescence intensity (a.u.) for the first, 8660 fluorescence intensity (a.u.) for the second.

First: TCTTACTTGCATGTGAACACCTCTTTGTCGGTTTTTCCATCGGAGTCACCTAGTGCAG
Second: AAAAAAGTCAACCCATGTACACCGTCCGATCTCCATCCGACGGAGTCACCTAGTGCAG
The binding signal of the first is higher: 10400 fluorescence intensity (a.u.) for the first, 8110 fluorescence intensity (a.u.) for the second.

Compared with “TTTTGTCTCTTTCTGCTGCTGGAGTAGTATTGTTCATTTACGGAGTCACCTAGTGCAG”, “CTGGTAGGATTGCTGCTTGCTTTGCCTTCACGTCATTATCCGGAGTCACCTAGTGCAG” is higher in binding signal: 9050 fluorescence intensity (a.u.) for the first, 11200 fluorescence intensity (a.u.) for the second.

Going from “TGCGTTTCCCGTCAGCCCTGTCACGCCGCCGCCGGTCGCCCGGAGTCACCTAGTGCAG” to “ACTTTCTTTTTGGGCCTGAAACCACGACGGCCCTTTGTTCCGGAGTCACCTAGTGCAG”, the binding signal falls from 12000 fluorescence intensity (a.u.) to 8760 fluorescence intensity (a.u.).

Compared with “AAAATAGGCCAATAGGGTGTTGAGAGAAAAGGAGATATATCGGAGTCACCTAGTGCAG”, “AAGGATATAAGGGTGGTTGAGGGGTAGAATAGGAAGAAATCGGAGTCACCTAGTGCAG” is lower in binding signal: 17500 fluorescence intensity (a.u.) for the first, 9360 fluorescence intensity (a.u.) for the second.

Going from “CGCAAGGGAGAATAGGGGTGTTGAGAGGAGGGGCGACAGGCGGAGTCACCTAGTGCAG” to “GATGGCTTCGATTTGCTGTGTTACTTCTTTTTTCTAGTTTCGGAGTCACCTAGTGCAG”, the binding signal rises from 8240 fluorescence intensity (a.u.) to 16900 fluorescence intensity (a.u.).

Going from “ATGTTGACTCGTTTGCCTGTGTTCCTCTTGCTGCTATTCACGGAGTCACCTAGTGCAG” to “TTTTGAGTGCTTTTATTTCTTTATTTCTTTATTTCTTTATCGGAGTCACCTAGTGCAG”, the binding signal falls from 19200 fluorescence intensity (a.u.) to 9320 fluorescence intensity (a.u.).

Going from “TCCTCTTTTTGCTGGCTTTCTGTTGACTGTTATTTTATTTCGGAGTCACCTAGTGCAG” to “CCTGTTGCTGCTCTGTGCCTCTGCTCTGCTCCTTGACTTCCGGAGTCACCTAGTGCAG”, the binding signal falls from 17100 fluorescence intensity (a.u.) to 11300 fluorescence intensity (a.u.).

Compared with “CCTCTTGCTATGTGCTGCTCTTCCTTGTTCTTCTTGCCTACGGAGTCACCTAGTGCAG”, “CTTTCTTTGACTGTTGCCTTTTATTTTGTGCAGGTTGTATCGGAGTCACCTAGTGCAG” is higher in binding signal: 10800 fluorescence intensity (a.u.) for the first, 11300 fluorescence intensity (a.u.) for the second.

First: TTGCTTTTGTGTTCGGTTTTTCTATTTTTTCTATTTTCTTCGGAGTCACCTAGTGCAG
Second: TATTTCGATTTGATGGCTTCCTGTTGCTTTTCCTGTTAATCGGAGTCACCTAGTGCAG
The binding signal of the first is lower: 13700 fluorescence intensity (a.u.) for the first, 14000 fluorescence intensity (a.u.) for the second.
